Key:
Experiment in all cases: log2 ratio of Biotin-Ahx-Ub-VS probe labelling (fragment/DMSO); higher = less target engagement (more negative = stronger competition), active = hit call of the paper (q ≤ 0.05, log2 ratio ≤ -1)
Details in all cases: compound concentration: 200 uM; treatment time: 3 h
USP34 = USP34 (UniProt Q70CQ2)
Procedure, shortened: (§1)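 HEK293T lysate in Tris/CHAPS/IGEPAL buffer with protease inhibitors (495 µg per sample) was given fragment at 200 µM or vehicle for 3 h, in triplicate. It then received Biotin-Ahx-Ub-VS at 0.5 µM final for 1 h. Labelled DUBs were NeutrAvidin-enriched, digested with LysC and trypsin, and run by diaPASEF LC-MS/MS. Values are average log2 fragment/vehicle ratios by unpaired t-test on global-median-normalised Spectronaut quantities of proteins with ≥2 unique peptides.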

USP36 = target: T1, USP36 (UniProt Q9P275)
T1 sequence (whole entry): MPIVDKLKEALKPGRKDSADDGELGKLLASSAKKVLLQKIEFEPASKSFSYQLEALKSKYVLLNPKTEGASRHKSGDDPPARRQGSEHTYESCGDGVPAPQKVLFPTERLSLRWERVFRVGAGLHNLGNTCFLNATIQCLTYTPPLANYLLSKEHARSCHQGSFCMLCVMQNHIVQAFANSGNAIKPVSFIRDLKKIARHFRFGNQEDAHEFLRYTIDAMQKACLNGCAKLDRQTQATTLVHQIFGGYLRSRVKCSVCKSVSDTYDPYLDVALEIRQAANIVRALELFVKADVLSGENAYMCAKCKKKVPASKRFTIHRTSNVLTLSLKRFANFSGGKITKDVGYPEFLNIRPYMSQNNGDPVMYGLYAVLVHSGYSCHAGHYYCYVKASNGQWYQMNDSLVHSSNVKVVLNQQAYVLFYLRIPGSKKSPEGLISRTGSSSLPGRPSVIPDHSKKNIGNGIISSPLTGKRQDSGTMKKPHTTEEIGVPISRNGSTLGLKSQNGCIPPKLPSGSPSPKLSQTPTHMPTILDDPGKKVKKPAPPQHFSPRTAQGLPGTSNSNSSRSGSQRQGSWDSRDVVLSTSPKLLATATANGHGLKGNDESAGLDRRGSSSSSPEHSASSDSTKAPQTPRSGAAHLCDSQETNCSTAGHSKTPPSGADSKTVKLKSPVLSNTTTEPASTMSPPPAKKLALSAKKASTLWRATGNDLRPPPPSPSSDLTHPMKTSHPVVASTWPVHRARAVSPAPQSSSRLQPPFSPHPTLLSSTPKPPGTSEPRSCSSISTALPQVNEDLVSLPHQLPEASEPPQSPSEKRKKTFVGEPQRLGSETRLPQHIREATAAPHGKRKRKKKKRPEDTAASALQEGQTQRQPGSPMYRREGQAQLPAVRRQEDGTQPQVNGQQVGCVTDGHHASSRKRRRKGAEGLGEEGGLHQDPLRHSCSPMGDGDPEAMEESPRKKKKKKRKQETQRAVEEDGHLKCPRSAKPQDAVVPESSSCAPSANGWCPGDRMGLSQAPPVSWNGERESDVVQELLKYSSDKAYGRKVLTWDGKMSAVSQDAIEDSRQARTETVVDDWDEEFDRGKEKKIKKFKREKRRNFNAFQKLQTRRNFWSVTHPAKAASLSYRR
Procedure, shortened: as §1

USP38 = target: T2, USP38 (UniProt Q8NB14)
T2 sequence (whole entry): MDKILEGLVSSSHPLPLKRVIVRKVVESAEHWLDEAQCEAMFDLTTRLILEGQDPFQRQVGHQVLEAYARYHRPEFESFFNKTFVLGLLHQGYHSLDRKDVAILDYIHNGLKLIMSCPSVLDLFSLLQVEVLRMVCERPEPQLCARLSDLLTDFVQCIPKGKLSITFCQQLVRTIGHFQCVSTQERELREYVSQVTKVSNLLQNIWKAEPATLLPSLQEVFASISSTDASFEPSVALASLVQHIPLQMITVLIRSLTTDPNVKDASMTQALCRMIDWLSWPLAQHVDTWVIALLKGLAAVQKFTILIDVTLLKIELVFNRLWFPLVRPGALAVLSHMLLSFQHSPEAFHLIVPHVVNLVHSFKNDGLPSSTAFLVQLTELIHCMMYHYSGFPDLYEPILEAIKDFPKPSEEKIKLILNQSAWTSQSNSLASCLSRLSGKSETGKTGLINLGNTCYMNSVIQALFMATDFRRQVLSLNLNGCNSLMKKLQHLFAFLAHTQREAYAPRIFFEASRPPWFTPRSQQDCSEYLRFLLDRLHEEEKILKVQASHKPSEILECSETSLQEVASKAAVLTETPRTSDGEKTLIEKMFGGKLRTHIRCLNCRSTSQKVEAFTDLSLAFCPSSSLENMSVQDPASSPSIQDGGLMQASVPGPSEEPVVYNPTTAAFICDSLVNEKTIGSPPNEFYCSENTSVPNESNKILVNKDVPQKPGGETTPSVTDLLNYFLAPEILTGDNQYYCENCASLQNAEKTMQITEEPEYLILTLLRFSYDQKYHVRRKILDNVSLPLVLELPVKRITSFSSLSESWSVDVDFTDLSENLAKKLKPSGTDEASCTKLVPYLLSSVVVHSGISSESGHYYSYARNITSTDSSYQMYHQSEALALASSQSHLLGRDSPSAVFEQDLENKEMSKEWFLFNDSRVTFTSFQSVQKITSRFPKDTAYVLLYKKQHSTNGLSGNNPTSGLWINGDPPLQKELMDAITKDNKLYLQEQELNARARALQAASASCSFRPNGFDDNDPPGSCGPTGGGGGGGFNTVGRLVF
Procedure, shortened: as §1

USP39 = target: T3, USP39 (UniProt Q53GS9)
T3 sequence (whole entry): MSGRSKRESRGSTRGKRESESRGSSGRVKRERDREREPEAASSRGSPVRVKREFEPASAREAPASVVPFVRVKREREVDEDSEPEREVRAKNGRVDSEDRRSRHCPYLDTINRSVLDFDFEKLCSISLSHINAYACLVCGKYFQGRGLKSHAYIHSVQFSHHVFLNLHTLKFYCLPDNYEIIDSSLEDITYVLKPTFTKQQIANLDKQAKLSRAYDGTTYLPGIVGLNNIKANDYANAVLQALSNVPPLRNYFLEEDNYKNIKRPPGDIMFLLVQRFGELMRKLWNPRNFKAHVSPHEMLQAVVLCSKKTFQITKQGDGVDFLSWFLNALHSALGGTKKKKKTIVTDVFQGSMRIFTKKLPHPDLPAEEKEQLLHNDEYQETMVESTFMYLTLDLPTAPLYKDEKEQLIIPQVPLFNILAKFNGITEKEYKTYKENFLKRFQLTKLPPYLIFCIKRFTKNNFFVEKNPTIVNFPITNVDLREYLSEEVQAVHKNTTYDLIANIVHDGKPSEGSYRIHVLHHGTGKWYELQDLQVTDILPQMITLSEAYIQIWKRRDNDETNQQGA
Procedure, shortened: as §1

USP4 = target: T4, USP4 (UniProt Q13107)
T4 sequence (whole entry): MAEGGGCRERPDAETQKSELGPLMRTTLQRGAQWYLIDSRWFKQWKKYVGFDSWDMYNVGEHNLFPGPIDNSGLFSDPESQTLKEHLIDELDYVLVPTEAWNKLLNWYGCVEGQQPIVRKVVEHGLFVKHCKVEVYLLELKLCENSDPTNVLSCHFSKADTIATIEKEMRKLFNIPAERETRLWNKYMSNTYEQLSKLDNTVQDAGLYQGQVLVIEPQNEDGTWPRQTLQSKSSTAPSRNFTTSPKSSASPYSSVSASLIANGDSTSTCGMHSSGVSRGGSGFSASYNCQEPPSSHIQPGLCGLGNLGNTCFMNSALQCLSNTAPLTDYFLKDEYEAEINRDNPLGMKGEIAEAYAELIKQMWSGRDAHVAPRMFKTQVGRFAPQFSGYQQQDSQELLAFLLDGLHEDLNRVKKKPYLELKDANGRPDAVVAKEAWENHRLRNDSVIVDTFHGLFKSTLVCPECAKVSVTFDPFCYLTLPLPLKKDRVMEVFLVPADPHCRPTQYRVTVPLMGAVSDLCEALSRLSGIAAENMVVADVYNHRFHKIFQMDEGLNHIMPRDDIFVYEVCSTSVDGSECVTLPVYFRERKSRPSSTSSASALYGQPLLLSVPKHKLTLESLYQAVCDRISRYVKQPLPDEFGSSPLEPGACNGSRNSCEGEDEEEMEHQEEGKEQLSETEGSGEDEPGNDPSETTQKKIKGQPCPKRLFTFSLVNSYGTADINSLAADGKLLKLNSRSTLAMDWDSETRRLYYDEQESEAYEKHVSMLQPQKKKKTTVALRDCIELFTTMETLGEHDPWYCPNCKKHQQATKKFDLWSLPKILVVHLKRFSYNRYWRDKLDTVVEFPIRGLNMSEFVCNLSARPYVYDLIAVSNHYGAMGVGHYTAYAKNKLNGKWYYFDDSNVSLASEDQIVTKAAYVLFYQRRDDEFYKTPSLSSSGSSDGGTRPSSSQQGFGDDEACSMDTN
Procedure, shortened: as §1

Measured: log2 ratio of Biotin-Ahx-Ub-VS probe labelling

USP34, sequence (Q70CQ2 whole entry, the tested form may be a part): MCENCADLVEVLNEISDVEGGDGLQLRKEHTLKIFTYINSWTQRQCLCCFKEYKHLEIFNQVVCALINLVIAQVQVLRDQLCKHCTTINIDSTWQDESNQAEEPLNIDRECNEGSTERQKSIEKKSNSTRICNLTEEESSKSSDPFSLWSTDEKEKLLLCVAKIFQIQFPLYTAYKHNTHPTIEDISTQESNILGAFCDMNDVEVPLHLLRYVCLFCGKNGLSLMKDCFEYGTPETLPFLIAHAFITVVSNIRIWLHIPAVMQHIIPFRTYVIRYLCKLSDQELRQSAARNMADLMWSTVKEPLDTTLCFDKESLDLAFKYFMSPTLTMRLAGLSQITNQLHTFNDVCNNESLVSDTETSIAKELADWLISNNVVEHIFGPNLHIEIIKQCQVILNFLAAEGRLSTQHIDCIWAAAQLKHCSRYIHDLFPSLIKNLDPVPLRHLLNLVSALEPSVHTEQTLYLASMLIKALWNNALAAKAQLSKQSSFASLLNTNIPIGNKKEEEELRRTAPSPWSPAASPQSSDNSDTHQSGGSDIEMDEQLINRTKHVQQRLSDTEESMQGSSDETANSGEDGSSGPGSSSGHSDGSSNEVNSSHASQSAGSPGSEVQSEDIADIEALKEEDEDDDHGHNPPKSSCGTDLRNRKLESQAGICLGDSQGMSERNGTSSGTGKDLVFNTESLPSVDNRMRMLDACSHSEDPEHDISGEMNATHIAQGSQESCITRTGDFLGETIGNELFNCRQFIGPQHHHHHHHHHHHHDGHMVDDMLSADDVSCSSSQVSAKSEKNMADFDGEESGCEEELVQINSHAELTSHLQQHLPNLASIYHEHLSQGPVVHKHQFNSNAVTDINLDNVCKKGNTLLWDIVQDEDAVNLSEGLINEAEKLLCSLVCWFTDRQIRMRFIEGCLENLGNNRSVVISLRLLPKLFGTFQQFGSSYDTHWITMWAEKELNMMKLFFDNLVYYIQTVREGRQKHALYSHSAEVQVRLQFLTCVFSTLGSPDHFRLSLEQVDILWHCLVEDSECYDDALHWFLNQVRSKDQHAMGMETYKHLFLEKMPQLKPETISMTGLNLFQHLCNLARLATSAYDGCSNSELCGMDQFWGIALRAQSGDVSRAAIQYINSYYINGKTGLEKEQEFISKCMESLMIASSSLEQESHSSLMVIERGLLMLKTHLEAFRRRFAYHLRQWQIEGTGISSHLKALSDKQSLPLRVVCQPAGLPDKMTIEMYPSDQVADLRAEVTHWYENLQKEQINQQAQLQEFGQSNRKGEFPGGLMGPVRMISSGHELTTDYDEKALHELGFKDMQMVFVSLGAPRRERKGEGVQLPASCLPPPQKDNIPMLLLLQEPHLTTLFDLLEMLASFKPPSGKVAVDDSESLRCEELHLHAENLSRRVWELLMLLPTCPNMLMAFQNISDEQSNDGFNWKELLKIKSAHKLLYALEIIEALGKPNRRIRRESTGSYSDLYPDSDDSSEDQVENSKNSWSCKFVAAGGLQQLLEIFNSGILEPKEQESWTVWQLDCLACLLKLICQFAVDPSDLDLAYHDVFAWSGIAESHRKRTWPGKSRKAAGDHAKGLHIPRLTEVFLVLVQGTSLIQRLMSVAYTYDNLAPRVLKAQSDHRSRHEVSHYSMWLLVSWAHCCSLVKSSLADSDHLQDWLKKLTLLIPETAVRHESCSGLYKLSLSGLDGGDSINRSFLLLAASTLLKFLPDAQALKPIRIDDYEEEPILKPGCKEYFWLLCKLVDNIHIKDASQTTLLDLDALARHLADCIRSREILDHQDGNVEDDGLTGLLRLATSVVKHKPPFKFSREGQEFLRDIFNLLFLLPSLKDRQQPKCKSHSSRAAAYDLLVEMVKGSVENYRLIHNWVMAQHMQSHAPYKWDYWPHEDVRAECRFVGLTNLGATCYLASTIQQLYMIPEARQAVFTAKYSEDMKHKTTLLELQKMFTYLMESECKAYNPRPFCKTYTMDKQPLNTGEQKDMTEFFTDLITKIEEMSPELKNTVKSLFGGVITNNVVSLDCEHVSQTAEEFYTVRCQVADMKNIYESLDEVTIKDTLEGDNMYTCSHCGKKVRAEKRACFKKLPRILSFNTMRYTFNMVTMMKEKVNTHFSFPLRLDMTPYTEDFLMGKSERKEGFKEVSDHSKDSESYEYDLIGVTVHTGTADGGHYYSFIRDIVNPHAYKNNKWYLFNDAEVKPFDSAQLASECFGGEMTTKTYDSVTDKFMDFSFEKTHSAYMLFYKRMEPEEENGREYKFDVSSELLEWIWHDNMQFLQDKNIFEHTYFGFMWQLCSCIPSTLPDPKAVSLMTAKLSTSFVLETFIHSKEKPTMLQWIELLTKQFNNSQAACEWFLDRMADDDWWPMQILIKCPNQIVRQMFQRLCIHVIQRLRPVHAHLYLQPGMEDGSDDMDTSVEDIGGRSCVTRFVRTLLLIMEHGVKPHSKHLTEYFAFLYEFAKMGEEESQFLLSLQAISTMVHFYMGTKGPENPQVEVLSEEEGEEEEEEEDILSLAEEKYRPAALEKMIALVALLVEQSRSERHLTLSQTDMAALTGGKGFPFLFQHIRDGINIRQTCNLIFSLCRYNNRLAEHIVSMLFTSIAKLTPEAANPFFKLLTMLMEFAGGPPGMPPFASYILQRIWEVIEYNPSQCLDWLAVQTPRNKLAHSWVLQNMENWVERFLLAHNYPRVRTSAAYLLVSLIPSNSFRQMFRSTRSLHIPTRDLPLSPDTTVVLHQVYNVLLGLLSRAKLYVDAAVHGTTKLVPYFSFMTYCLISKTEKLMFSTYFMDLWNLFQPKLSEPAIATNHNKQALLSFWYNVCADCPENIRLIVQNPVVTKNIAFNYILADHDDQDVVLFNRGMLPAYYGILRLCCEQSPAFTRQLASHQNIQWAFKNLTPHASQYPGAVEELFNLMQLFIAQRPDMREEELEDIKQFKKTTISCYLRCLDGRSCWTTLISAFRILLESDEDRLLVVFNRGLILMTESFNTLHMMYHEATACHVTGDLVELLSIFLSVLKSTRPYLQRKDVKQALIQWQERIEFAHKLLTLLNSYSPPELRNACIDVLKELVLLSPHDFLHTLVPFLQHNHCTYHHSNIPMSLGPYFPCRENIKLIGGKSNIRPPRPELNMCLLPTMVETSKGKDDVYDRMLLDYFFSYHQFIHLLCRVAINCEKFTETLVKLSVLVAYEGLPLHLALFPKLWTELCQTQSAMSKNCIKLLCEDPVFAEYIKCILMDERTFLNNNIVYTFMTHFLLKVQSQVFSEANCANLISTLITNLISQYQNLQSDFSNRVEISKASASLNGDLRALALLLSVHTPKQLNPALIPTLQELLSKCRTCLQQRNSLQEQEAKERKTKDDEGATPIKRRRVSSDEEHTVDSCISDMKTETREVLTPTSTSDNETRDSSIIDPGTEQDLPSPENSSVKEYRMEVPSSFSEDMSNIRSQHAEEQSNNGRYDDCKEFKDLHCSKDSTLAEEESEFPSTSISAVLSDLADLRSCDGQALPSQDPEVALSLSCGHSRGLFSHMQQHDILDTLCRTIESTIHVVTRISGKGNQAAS

CN(CCc1ncc(Br)cn1)C(=O)CCl.Cl
inactive: USP34 -0.228 | USP36 -0.122 | USP38 -0.00939 | USP39 0.3 | USP4 -0.0898

— the supplement of paper PMC11732987, “Enantioselective OTUD7B fragment discovery through chemoproteomics screening and high-throughput optimisation” (Communications Chemistry, 2025)
